Assay results as given in PubChem BioAssay (NCATS).
“And” between values parts separate entries of the source, which are not always exact repeats. Identical values can stand only once. Records with an inconclusive call do not appear. The source made the active and inactive calls. The call rests on the fitted dose curve; in most records, active means well fitted curve in the direction sought with a large enough effect; inconclusive means small, poorly fitted or top-dose-only effect, or another doubt; inactive means no such curve, though single readings can be large; an effect the other way counts as inactive or inconclusive.

Assays:
[1] = biological target: Cellular tumor antigen p53 (Homo sapiens) (UniProt P04637); assay: Primary qHTS for small molecule compounds that upregulate eGFP-tagged delta133p53alpha (in N-terminal) cells. (AID 2060322); conditions: NCI-H358 eGFP-delta133p53alpha fluorescence, 24 h; activation: hits give high values; further: nearly all actives have a fitted effect of over 75% in size; further: potency means the concentration at half of the fitted maximal effect;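 on activation: cells pre-induced with doxycycline then dosed without doxycycline; series mostly up to about 56 µM; 0% = DMSO vehicle and 100% = reference activator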
How it was run: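 NCI-H358 cells pre-induced 24 h with 10 ng/ml doxycycline for eGFP-delta133p53alpha, plated dox-free and exposed 24 h at 37C to titrated compounds. Fixed, Hoechst-stained; gated GFP peak intensity by laser scanning cytometry, normalized to DMSO (0%) and 57.5 uM 5-azacytidine (100%).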

[2] = biological target: Aldehyde dehydrogenase, mitochondrial (Homo sapiens) (UniProt P05091); assay: qHTS for Inhibitors of the Aldehyde Dehydrogenase Family (ALDH2) Primary screen (AID 2061308);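 further: plate controls were vehicle for no effect and reference inhibitor for full effect; nearly all actives have a fitted effect of over 55% in size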
[3] = biological target: Retinaldehyde dehydrogenase 3 (Homo sapiens) (UniProt P47895); assay: qHTS for Inhibitors of the Aldehyde Dehydrogenase Family (ALDH1A3) Validation screen (AID 2061312); further: on the % scale 0 is the no-effect control and ±100 the full control effect; nearly all actives have a fitted effect of over 45% in size
[4] = biological target: Retinaldehyde dehydrogenase 3 (Homo sapiens) (UniProt P47895); assay: qHTS for Inhibitors of the Aldehyde Dehydrogenase Family (ALDH1A3) Primary screen (AID 2061315);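 further: plate controls were DMSO vehicle for no effect and reference inhibitor for full effect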

Sequence of Cellular tumor antigen p53 (Homo sapiens) (P04637 whole entry, looked up): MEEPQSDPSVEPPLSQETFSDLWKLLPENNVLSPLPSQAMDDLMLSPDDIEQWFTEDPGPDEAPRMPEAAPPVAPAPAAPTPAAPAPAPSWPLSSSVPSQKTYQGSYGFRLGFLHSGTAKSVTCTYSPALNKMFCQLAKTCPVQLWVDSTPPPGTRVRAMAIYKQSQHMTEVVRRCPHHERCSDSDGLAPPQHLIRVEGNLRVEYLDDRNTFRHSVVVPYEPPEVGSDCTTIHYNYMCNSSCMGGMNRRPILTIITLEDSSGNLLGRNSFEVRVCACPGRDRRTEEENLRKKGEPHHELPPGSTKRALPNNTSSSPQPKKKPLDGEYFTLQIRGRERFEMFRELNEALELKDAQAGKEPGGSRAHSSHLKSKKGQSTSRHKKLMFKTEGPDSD

O=C(Nc1ccc(-n2nc(C(F)(F)F)cc2C(F)(F)F)cc1)c1ccncc1F
inactive: activation [1] -5.25% | Potency [2] | Potency [3] | Potency [4]

O=C(Nc1ccc(S(=O)(=O)Nc2nccs2)cc1)C(c1ccccc1)c1ccccc1
inactive: activation [1] -2.86% | Potency [2] | Potency [3] | Potency [4]

COc1ccc(CCN(C)CCCOc2nsc(-c3ccccc3)n2)cc1OC
inactive: activation [1] 13.4% | Potency [2] | Potency [3] | Potency [4]

CNC(=O)c1ccc2c(c1)CCO[C@H]2CCN1CCN(c2ccc(OC)cc2)CC1
inactive: activation [1] -25.3% | Potency [2] | Potency [3] | Potency [4]

COCCN1CCC(C(=O)NO)(S(=O)(=O)c2ccc(Oc3ccc(OC(F)(F)F)cc3)cc2)CC1
inactive: activation [1] -13.4% | Potency [2] | Potency [3] | Potency [4]

CCNC(=O)c1noc(-c2cc(C(C)C)c(O)cc2O)c1-c1ccc(CN2CCOCC2)cc1
inactive: activation [1] -2.59% and -6.68% | Potency [2] | Potency [3] | Potency [4]

CCc1cc2c(=O)c(-c3nc4ccccc4s3)coc2c(CN2CCCCC2)c1O
inactive: activation [1] 0.955% | Potency [2] | Potency [3] | Potency [4]

O=C(C(Cc1cccc(C(F)(F)F)c1)NS(=O)(=O)c1cc(F)c2c(c1)CCNC2)N1CCCC1 (stereo unspecified)
inactive: activation [1] -13.4% | Potency [2] | Potency [3] | Potency [4]

CC(=O)NCC(=O)N1C2CCC1c1cc(Nc3ncc(C(F)(F)F)c(NC4CCC4)n3)ccc12 (stereo unspecified)
inactive: Potency [2] | Potency [3] | Potency [4]
active: Potency [1] 3.79 µM
